# In article PMC7862700, “An all-to-all approach to the identification of sequence-specific readers for epigenetic DNA modifications on cytosine”:
# What was measured:
# Assay in all cases: DAPPL (digital affinity profiling via proximity ligation, sequencing); 10 mM Tris-HCl pH 7.5, 50 mM NaCl, 1 mM DTT, 4% glycerol, room temperature, 30 min; GST-TFs on glutathione beads, 16-mer random dsDNA library, 0.1% formaldehyde crosslink after washing; high values mean tight binding
# Conditions in all cases: protein: recombinant; tags: N-terminal GST; dsDNA, one strand shown
# ELK1 = biological target: T1, ELK1 (Homo sapiens, UniProt P19419 1-428)
# T1 sequence: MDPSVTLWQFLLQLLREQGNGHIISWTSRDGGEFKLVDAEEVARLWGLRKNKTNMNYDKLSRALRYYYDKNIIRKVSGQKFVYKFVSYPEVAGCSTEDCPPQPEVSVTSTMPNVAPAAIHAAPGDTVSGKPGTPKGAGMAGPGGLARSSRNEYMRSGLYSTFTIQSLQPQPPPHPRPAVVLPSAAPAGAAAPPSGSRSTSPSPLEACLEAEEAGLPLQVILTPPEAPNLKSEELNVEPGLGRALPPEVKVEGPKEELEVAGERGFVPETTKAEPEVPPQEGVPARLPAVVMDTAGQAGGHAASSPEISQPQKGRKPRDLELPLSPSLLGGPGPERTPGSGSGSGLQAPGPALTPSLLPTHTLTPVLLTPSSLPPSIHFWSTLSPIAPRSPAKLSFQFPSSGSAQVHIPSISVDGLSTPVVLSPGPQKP
# Summary of the method: (§1)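 A tag-only sample was pooled with DNA-barcoded human transcription factors that had been expressed in yeast as GST fusions and captured on glutathione beads. The pools were incubated for 30 min at room temperature with 200 nmole of a random double-stranded 16-mer DNA library in Tris/NaCl/DTT/glycerol buffer, then washed, crosslinked with 0.1% formaldehyde, proximity-ligated (BsaI/T4 ligase, 1 h, 37 °C), PCR-amplified and sequenced on an Illumina NextSeq500. Binding signal is each hexamer's read frequency for a factor divided by its frequency for the tag-only sample.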
# GABPA = biological target: T2, GABPA (Homo sapiens, UniProt Q06546 1-454)
# T2 sequence: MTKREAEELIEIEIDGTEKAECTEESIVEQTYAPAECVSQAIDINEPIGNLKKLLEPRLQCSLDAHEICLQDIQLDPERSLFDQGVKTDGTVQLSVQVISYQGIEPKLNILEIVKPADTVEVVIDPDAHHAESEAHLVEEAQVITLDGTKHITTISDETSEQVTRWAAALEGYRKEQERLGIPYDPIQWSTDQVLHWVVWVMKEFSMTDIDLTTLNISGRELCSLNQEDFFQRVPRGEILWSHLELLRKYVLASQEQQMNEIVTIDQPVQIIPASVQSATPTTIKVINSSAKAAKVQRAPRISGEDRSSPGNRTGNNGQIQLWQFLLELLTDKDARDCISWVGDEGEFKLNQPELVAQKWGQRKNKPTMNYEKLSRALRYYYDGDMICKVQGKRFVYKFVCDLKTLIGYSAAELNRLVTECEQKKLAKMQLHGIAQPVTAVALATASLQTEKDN
# Summary of the method: as §1
# ERG = biological target: T3, ERG (Homo sapiens, UniProt P11308 1-479)
# T3 sequence: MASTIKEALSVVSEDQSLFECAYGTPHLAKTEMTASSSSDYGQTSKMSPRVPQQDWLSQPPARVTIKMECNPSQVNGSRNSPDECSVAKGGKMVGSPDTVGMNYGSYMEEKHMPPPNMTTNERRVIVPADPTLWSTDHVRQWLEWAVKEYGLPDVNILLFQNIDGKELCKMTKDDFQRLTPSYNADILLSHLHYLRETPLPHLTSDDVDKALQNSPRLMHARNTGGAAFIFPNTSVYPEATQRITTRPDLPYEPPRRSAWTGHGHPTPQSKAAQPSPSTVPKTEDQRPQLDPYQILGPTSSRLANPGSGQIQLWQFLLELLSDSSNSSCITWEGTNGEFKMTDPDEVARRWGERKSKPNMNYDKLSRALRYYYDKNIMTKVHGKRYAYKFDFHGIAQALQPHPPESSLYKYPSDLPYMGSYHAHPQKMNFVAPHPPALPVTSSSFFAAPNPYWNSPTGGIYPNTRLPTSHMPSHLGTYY
# Summary of the method: as §1
# EHF = biological target: T4, EHF (Homo sapiens, UniProt Q9NZC4 1-300)
# T4 sequence: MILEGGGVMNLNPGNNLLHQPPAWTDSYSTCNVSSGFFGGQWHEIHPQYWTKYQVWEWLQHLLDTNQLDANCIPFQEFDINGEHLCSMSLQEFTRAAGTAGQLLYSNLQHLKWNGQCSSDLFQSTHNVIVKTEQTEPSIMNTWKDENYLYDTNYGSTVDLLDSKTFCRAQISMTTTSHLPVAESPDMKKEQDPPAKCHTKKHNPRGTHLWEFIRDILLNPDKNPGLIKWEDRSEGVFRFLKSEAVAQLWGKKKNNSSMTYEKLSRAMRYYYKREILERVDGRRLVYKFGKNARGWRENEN
# Summary of the method: as §1
# SPIB = SPIB (Homo sapiens, UniProt Q01892 1-262)
# Summary of the method: as §1
# FEV = biological target: T5, FEV (Homo sapiens, UniProt Q99581 1-238)
# T5 sequence: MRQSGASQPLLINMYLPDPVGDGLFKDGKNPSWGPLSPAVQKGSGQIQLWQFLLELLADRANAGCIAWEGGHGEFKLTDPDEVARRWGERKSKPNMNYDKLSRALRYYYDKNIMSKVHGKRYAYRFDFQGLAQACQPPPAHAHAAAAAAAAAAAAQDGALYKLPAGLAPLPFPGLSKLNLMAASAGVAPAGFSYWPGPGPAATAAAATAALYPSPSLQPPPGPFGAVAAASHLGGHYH
# Summary of the method: as §1
# ETV5 = ETV5 (Homo sapiens, UniProt P41161 1-510)
# Summary of the method: as §1
# ELF4 = ELF4 (Homo sapiens, UniProt Q99607 1-663)
# Summary of the method: as §1
# ETV2 = biological target: T6, ETV2 (Homo sapiens, UniProt O00321 1-342)
# T6 sequence: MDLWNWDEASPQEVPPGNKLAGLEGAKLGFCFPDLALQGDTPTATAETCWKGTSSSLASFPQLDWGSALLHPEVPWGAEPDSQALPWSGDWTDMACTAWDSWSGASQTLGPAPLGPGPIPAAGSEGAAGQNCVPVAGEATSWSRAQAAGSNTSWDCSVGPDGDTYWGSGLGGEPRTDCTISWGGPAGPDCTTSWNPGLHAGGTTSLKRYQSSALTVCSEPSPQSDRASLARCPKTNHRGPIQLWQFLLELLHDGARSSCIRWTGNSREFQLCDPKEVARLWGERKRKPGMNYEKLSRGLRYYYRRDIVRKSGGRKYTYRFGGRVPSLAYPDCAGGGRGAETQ
# Summary of the method: as §1
# ELF3 = biological target: T7, ELF3 (Homo sapiens, UniProt P78545 1-371)
# T7 sequence: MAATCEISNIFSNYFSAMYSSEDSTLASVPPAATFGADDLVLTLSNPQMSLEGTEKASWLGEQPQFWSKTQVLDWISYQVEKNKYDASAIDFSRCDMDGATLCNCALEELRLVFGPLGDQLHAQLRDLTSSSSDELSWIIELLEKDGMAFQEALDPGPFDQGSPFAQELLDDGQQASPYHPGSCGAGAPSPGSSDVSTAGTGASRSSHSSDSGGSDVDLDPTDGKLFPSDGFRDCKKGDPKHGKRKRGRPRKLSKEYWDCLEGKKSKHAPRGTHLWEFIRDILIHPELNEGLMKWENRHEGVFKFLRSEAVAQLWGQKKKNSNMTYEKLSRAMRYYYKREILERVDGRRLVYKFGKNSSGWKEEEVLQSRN
# Summary of the method: as §1
# ETV1 = ETV1 (Homo sapiens, UniProt P50549 1-477)
# Summary of the method: as §1
# SPDEF = biological target: T8, SPDEF (Homo sapiens, UniProt O95238 1-335)
# T8 sequence: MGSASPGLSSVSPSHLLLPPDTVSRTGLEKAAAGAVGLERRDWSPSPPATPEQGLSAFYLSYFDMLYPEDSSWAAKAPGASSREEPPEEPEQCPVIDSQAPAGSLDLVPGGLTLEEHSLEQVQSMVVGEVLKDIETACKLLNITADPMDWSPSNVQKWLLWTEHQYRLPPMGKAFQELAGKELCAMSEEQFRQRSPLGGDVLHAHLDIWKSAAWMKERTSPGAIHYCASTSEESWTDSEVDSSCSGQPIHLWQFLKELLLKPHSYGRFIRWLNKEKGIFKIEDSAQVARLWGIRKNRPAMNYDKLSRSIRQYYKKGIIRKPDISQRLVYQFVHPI
# Summary of the method: as §1
# Sequence of ETV1 (P50549 whole entry): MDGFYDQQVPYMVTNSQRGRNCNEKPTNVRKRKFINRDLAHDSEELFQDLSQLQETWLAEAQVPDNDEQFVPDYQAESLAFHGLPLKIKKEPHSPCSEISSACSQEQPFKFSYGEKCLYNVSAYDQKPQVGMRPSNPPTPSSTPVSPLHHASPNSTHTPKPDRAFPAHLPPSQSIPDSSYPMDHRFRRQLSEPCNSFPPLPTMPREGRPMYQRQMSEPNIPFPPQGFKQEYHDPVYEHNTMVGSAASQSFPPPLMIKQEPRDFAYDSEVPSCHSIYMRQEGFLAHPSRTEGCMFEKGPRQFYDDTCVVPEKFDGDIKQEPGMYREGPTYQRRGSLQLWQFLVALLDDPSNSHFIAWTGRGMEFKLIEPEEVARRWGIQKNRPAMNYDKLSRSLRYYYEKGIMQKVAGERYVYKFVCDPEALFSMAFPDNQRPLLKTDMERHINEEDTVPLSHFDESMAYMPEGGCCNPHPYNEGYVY
# Sequence of ETV5 (P41161 whole entry): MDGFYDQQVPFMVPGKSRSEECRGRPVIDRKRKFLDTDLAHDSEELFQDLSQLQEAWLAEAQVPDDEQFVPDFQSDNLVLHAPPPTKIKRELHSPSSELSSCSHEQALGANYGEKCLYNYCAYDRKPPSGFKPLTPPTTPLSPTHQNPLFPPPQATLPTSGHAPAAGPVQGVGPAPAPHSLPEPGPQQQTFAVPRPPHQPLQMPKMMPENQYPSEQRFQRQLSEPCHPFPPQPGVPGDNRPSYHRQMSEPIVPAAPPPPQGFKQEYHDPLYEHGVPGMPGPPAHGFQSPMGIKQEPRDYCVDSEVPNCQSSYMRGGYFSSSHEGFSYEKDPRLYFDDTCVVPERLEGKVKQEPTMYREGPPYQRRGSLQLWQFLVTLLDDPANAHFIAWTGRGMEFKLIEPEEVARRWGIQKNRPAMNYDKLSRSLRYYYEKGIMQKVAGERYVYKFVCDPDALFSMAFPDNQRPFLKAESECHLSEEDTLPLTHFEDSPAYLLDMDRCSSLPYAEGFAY
# Sequence of ELF4 (Q99607 whole entry): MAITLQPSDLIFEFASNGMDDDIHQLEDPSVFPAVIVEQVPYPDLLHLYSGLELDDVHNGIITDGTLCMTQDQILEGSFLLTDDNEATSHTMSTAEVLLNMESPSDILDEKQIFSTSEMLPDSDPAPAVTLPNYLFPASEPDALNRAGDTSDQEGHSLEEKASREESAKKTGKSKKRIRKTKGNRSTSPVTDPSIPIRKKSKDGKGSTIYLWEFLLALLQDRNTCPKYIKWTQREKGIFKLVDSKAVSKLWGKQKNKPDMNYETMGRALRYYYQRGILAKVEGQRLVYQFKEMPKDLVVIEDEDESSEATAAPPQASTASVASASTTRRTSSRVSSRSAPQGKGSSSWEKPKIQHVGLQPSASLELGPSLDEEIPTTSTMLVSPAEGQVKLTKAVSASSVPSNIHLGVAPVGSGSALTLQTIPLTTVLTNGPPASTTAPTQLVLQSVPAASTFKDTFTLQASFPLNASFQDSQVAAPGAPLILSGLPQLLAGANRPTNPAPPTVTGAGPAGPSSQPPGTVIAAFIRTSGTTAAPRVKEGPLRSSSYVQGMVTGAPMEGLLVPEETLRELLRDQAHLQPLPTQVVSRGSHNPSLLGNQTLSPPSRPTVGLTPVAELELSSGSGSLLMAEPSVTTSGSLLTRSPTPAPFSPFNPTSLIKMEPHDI
# Sequence of SPIB (Q01892 whole entry): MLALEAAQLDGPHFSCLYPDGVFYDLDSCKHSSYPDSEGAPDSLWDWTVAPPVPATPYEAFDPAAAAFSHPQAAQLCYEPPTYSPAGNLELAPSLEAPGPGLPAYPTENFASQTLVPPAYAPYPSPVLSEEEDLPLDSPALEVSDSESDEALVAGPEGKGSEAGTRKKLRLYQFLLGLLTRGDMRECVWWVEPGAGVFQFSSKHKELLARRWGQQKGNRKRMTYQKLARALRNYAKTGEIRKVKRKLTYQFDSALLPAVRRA
sequence,measurement,setting,value
GGTCAC,binding signal,ELK1,"1.02 fold enrichment (6-mer frequency, TF over GST control)"
same,binding signal,GABPA,"1.06 fold enrichment (6-mer frequency, TF over GST control)"
same,binding signal,ERG,"1.01 fold enrichment (6-mer frequency, TF over GST control)"
same,binding signal,EHF,"1.04 fold enrichment (6-mer frequency, TF over GST control)"
same,binding signal,SPIB,"1.02 fold enrichment (6-mer frequency, TF over GST control)"
same,binding signal,FEV,"1.04 fold enrichment (6-mer frequency, TF over GST control)"
same,binding signal,ETV5,"1 fold enrichment (6-mer frequency, TF over GST control)"
same,binding signal,ELF4,"1.03 fold enrichment (6-mer frequency, TF over GST control)"
same,binding signal,ETV2,"1.15 fold enrichment (6-mer frequency, TF over GST control)"
same,binding signal,ELF3,"1.05 fold enrichment (6-mer frequency, TF over GST control)"
same,binding signal,ETV1,"1.02 fold enrichment (6-mer frequency, TF over GST control)"
same,binding signal,SPDEF,"1.05 fold enrichment (6-mer frequency, TF over GST control)"
